Results from PubChem BioAssay (Tox21).
Records with an inconclusive call do not appear. Activity calls are given as the source filed them. Unless noted, the call rests on the fitted dose curve; in most records, active means well fitted curve in the direction sought with a large enough effect in the repeat runs; inconclusive means weak or mixed curves; inactive means no such curve, though single readings can be large; an effect the other way counts as inactive or inconclusive.

Legend:
[1] = qHTS assay to identify small molecule agonists of the TGF-beta/Smad signaling pathway (AID 1346859; active means well fitted activation curve with a large enough effect in the signal ratio in the repeat runs, not every such curve was filed as active; the % refers to the signal ratio; further: series mostly up to about 77 µM)
Procedure, shortened: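 Dual-wavelength fluorescence (460/530 nm emission) quantified beta-lactamase expression under the Smad binding element in HEK 293T cells following 5 hr compound treatment at 37 C.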

[2] = target: Thyrotropin-releasing hormone receptor (Homo sapiens) (UniProt P34981); assay: qHTS assay to identify small molecule antagonists of the thyrotropin-releasing hormone receptor (TRHR) signaling pathway (AID 1346877; active means well fitted inhibition curve with a large enough effect in the repeat runs, not every such curve was filed as active; further: series mostly up to about 51 µM)
Sequence of Thyrotropin-releasing hormone receptor (Homo sapiens) (P34981 whole entry, looked up): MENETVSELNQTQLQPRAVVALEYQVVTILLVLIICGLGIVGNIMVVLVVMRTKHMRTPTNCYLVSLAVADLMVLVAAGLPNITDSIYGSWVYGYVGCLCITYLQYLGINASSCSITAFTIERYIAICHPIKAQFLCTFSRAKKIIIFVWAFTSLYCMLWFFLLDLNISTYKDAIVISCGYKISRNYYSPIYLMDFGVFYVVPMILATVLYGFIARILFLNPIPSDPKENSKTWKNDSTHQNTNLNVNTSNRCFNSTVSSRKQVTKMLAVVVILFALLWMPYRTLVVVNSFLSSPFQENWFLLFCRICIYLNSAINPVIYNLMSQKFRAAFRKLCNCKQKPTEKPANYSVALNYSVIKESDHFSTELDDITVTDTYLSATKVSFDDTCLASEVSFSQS
Procedure, shortened: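 HEK293/TRHR cells, 18 h, 37 °C; Ca2+ dye 2 h; cpd 5 min RT; TRH 1 nM final; fluorescence read 3 min, 1 s intervals; 15 concs, triplicate.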

[3] = target: Thyrotropin-releasing hormone receptor (Homo sapiens) (UniProt P34981); assay: qHTS assay to identify small molecule agonists of the thyrotropin-releasing hormone receptor (TRHR) signaling pathway (AID 1346891; calls by dose curve;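 further: HEK293 cells expressing TRHR with calcium dye readout; series mostly up to about 58 µM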)
Procedure, shortened: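 Kinetic fluorescence (3 min, 1 s intervals) reported intracellular calcium after compound transfer onto TRHR-Hek293 cells pre-loaded with dye for 2 h at 37 °C.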

[4] = Human pregnane X receptor (PXR) small molecule agonists, qHTS cell viability counter screen (AID 1346977); further: nearly all actives have a fitted effect of over 50% in size
Procedure, shortened: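 HepG2 cells stably carrying the PXR-Luc reporter are cultured with 5% charcoal-stripped FBS and treated with compounds for 24hr. CellTiter-Fluor is added at 23hr and fluorescence is read after 1hr.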

[5] = Caspase-3/7 induction in CHO-K1 cells by small molecules, qHTS cell viability counter screen (AID 1346979); further: nearly all actives have a fitted effect of over 35% in size
Procedure, shortened: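 Seeding: 1,500 CHO-K1 cells/well. Rest: 5hr, 37C. Treatment: compounds in DMSO, 16hr. Read: CellTiter-Fluor, 1hr, fluorescence.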

[6] = Caspase-3/7 induction in CHO-K1 cells by small molecules, qHTS assay (AID 1346980); further: nearly all actives have a fitted effect of over 15% in size
Procedure, shortened: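 Wild-type cells were seeded at 1,500 per well and settled 5 hr at 37 C, 5% CO2, then exposed to DMSO-dissolved compounds for 17 hr. Caspase-Glo 3/7 reagent was added, and luminescence was read after 30min at room temperature.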

[7] = Caspase-3/7 induction in HepG2 cells by small molecules, qHTS cell viability counter screen (AID 1346981); further: series mostly up to about 92 µM; nearly all actives have a fitted effect of over 30% in size
Procedure, shortened: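 Fluorescence read-out of live-cell protease activity (CellTiter-Fluor) after 1 hr with reagent. This was measured in the same wells as the caspase-3/7 luminescence, on HepG2 cells exposed to DMSO-dissolved compounds for 16 hr at 37 C.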

[8] = target: Nuclear receptor subfamily 1 group I member 2 (Homo sapiens) (UniProt O75469); assay: Human pregnane X receptor (PXR) small molecule agonists, qHTS assay (AID 1346982); further: nearly all actives have a fitted effect of over 35% in size; further: potency means the concentration at half of the fitted maximal effect
Sequence of Nuclear receptor subfamily 1 group I member 2 (Homo sapiens) (O75469 whole entry, looked up): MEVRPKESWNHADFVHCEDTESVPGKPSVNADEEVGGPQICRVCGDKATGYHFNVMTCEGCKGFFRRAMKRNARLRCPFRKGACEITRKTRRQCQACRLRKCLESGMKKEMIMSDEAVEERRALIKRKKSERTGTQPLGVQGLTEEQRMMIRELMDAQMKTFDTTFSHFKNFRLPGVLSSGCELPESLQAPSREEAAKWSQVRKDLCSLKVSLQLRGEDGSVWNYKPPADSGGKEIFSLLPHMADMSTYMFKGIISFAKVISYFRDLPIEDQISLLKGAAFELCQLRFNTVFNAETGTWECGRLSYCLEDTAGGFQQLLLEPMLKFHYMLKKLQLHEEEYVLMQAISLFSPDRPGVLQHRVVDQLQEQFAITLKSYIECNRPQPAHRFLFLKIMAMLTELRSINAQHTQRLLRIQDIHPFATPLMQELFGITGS
Procedure, shortened: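 HepG2 PXR-Luc reporter line, 5% charcoal-stripped FBS; 5 hr pre-incubation, compound (DMSO) 24 hr at 37 C/5% CO2; ONE-Glo 30 min RT; luminescence read-out.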

[9] = Caspase-3/7 induction in HepG2 cells by small molecules, qHTS assay (AID 1346978); further: nearly all actives have a fitted effect of over 15% in size
Procedure, shortened: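 Wild-type HepG2 cells (2,000/well) were settled 5 h at 37 C, 5% CO2, then exposed to compounds in DMSO for 17 h. Caspase-3/7 activity was read by luminescence 30 min after adding Caspase-Glo 3/7 reagent at room temperature.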
On the % scale 0 is the no-effect control and ±100 the full control effect.

CN(C)CCCNCCC#N
inactive: outcome [1] | outcome [2] | outcome [3] | Potency [4] | Potency [5] | outcome [6] | Potency [7] | Potency [8]

CCCCC[Si](OCC)(OCC)OCC
inactive: outcome [1] | Potency [4] | outcome [9] | Potency [5] | outcome [6] | Potency [7] | Potency [8]

COCCOCCOCCOC
inactive: outcome [2] | outcome [3] | Potency [4] | Potency [5] | outcome [6] | Potency [7] | Potency [8]

C/C=C(\C)C(=O)OCC/C=C\CC
inactive: outcome [1] | outcome [2] | outcome [3] | Potency [4] | outcome [9] | Potency [5] | outcome [6] | Potency [7] | Potency [8]

CCC(C)(CCC(C)C)C(=O)[O-].CCC(C)(CCC(C)C)C(=O)[O-].[Zn+2] (stereo unspecified)
inactive: outcome [9] | Potency [5] | outcome [6] | Potency [7]

CC(=O)OC[C@H]1O[C@@H](OC(C)=O)[C@H](OC(C)=O)[C@@H]1OC(C)=O
inactive: outcome [1] | outcome [2] | outcome [3] | outcome [9] | Potency [5] | outcome [6] | Potency [7] | Potency [8]

c1ccc(CNc2ncnc3nc[nH]c23)cc1
inactive: outcome [1] | outcome [2] | outcome [3] | outcome [9] | Potency [5] | outcome [6] | Potency [7]

CCC(C)(C)C1CCC(=O)CC1
inactive: outcome [1] | Potency [4] | outcome [9] | Potency [5] | outcome [6] | Potency [7] | Potency [8]

CCCCCCCCCCCCC1CO1 (stereo unspecified)
inactive: outcome [1] | outcome [2] | outcome [3] | Potency [5] | outcome [6] | Potency [7] | Potency [8]

O=C(O)C(=O)Nc1cccc(-c2nn[nH]n2)c1
inactive: outcome [1] | Potency [4] | outcome [9] | outcome [6] | Potency [7] | Potency [8]

O=S(=O)(O)CCO
inactive: outcome [1] | outcome [2] | outcome [3] | Potency [4] | outcome [9] | Potency [5] | outcome [6] | Potency [7] | Potency [8]

C[C@H](CCC(=O)O)[C@H]1CC[C@H]2[C@@H]3[C@H](O)C[C@@H]4C[C@H](O)CC[C@]4(C)[C@H]3C[C@H](O)[C@]12C
inactive: outcome [1] | Potency [4] | Potency [5] | outcome [6] | Potency [7] | Potency [8]

NC(Cc1c[nH]c2ccccc12)C(=O)O (stereo unspecified)
inactive: outcome [1] | outcome [2] | outcome [3] | Potency [4] | outcome [9] | Potency [5] | outcome [6] | Potency [7] | Potency [8]

CN=C(NC#N)NCCSCc1csc(N=C(N)N)n1
inactive: Potency [4] | Potency [5] | outcome [6] | Potency [7]

O=c1[nH]c(=O)c2[nH]c(=O)[nH]c2[nH]1
inactive: activation [1] -2.44% [at 6.97 µM] | activity, negative = inhibition [2] 0.0155% [at 4.65 µM] | activation [3] 0.501% [at 5.23 µM] | caspase activation [9] -0.796% [at 8.39 µM] | activity change, negative = cytotoxicity [5] 4.37% [at 8.39 µM] | caspase-3/7 activation [6] -0.0479% [at 8.39 µM] | activity change, negative = cytotoxicity [7] 2.67% [at 8.39 µM] | activation [8] -5.05% [at 8.39 µM]

N#CCCOCCOCCC#N
inactive: outcome [1] | outcome [2] | outcome [3] | Potency [5] | outcome [6] | Potency [7] | Potency [8]

COCC(=O)Nc1c(I)c(C(=O)NCC(O)CO)c(I)c(C(=O)N(C)CC(O)CO)c1I (stereo unspecified)
inactive: outcome [1] | Potency [4] | outcome [9] | Potency [5] | outcome [6] | Potency [7] | Potency [8]

CCc1nccnc1C
inactive: outcome [1] | outcome [2] | outcome [3] | Potency [4] | outcome [9] | outcome [6] | Potency [7] | Potency [8]

Cc1ccccc1N1CCN(CCc2nnc3n2CCCC3)CC1
inactive: outcome [1] | outcome [3] | Potency [4] | Potency [5] | outcome [6] | Potency [7] | Potency [8]

NS(=O)(=O)c1cc2c(cc1Cl)NC(CC1CCCC1)NS2(=O)=O (stereo unspecified)
inactive: outcome [1] | outcome [2] | outcome [3] | outcome [9] | Potency [5] | outcome [6] | Potency [7] | Potency [8]

CCN1CN(CC)CN(CC)C1
inactive: outcome [1] | outcome [2] | outcome [3] | Potency [4] | outcome [9] | Potency [5] | outcome [6] | Potency [7] | Potency [8]

CC1CCC(C(C)(C)S)C(=O)C1 (stereo unspecified)
active: Potency [8] 61.1 µM
inactive: outcome [1] | outcome [2] | outcome [3] | Potency [4] | outcome [9] | Potency [5] | outcome [6]

C[C@H](CCC(=O)NCC(=O)O)[C@H]1CC[C@H]2[C@@H]3[C@H](O)C[C@@H]4C[C@H](O)CC[C@]4(C)[C@H]3C[C@H](O)[C@]12C
inactive: outcome [1] | outcome [2] | outcome [3] | Potency [4] | Potency [5] | outcome [6] | Potency [7] | Potency [8]

O=C1c2ccccc2-c2ccccc21
inactive: outcome [3] | Potency [4] | outcome [9] | Potency [5] | outcome [6] | Potency [7] | Potency [8]

CCN(CC)C(=O)C1CN2CCc3cc(OC)c(OC)cc3C2CC1OC(C)=O (stereo unspecified)
inactive: outcome [1] | outcome [2] | outcome [3] | Potency [4] | Potency [5] | outcome [6] | Potency [7] | Potency [8]

CCCCC(CC)COC(=O)c1ccccc1 (stereo unspecified)
inactive: outcome [1] | outcome [2] | outcome [3] | Potency [4] | Potency [5] | outcome [6] | Potency [7] | Potency [8]
